Structures are written as SMILES. Inconclusive results are not listed. Values without a mark were called inactive. The call rests on the fitted dose curve; in most records, active means well fitted curve in either direction with a large enough effect (not every such curve was filed as active); inconclusive means small, poorly fitted or top-dose-only effect, or another doubt; inactive means flat fitted curve, though single readings scatter.
On the % scale 0 is the no-effect control and ±100 the full control effect.

This assay is described as follows: Stat Signaling Pathway (AID 446). To be noted: ME-180 (cervical carcinoma) SIE beta-lactamase reporter, IL-6 stimulated, 5 h; at 17.2 µM (top of the series) unless noted. As to the method:
NCGC Assay Overview: The IL-6/STAT signaling pathway was assayed in ME-180 cervical carcinoma cells by a beta-lactamase reporter gene controlled by a STAT Inducible Element (SIE). This reporter is induced by IL-6 at 40 pM AC50 and inhibited by the pan JAK inhibitor, 2-(1,1-Dimethylethyl)-9-fluoro-3,6-dihydro-7H-benz[h]-imidaz[4,5-f]isoquinolin-7-one, at approximately 10 nM AC50. Plated cells were incubated overnight and on the following day, stimulated with 40 pM IL-6 for 5 hrs. The assay was screened at the AC50 of IL-6 activation to identify both inhibitors and activators of IL-6/STAT signaling.
NCGC Assay Protocol Summary: Cells were trypsinized, washed in assay medium (AM, OPTI MEM with 0.5% fetal bovine serum, 0.1 mM nonessential amino acids, 1 mM sodium pyruvate, 10mM HEPES pH 7.3, 100U/ml penicillin, and 100 ug/ml streptomycin) and suspended at 6 x 10e5/ml in AM. Approximately […] cells in 5 uL/well was dispensed into 1536 well plates and the cells were incubated overnight at 37 C. 23 nL of compound were delivered by a pin tool and 1 uL of IL-6 (40 pM final concentration in AM) was added. After centrifugation at 1000 rpm for less than a minute, plates were incubated at 37C for 5 hrs. One uL of detector mix (LiveBLAzerTM, Invitrogen) was added, the plates incubated at room temperature for 2.5 hrs, and fluorescence intensity at 460 and 530 nm emission was measured at 405 nm excitation by an Envision (Perkin Elmer) or Safire II (Tecan). Data were normalized by GeneData to the controls for AC90 stimulation (300 pM IL-6) and to AC90 inhibition (125 nM Jak inhibitor, 40 pM IL-6 in AM).
For `O=C(O)CC(NCc1ccco1)C(=O)OCC1CCCO1` (stereo not given), the activity, negative = inhibition is -1.58%.

Take `CCNCc1cc2cc(C)ccc2[nH]c1=O`: the activity, negative = inhibition is 2.05%.

Consider `COC(=O)CNc1nc(-c2cccnc2)nc2ccccc12`, for which the activity, negative = inhibition is -8.59%.

In the case of `CNC(=O)c1cc2c(ccc3ccccc32)oc1=N`, the activity, negative = inhibition is 13.1%.

With `Fc1cc(F)c(F)c(SCCc2ccncc2)c1F`, the activity, negative = inhibition is -0.589%.

Turning to `CCOC(=O)c1c(C)n(C)c2ccc(OC)c(NC(=O)CN3CCCCC3)c12`, the activity, negative = inhibition was -0.178%.

Take `O=C1c2ccccc2S(=O)(=O)N1CC(O)COc1ccc(Cl)cc1` (stereo not given): the activity, negative = inhibition was -1.8%.

For `CC(C)OCCCn1c(=N)c(C(N)=S)cc2c(=O)n3ccccc3nc21`, the activity, negative = inhibition was -1.51%.

As to `COc1ccc(OC)c(NS(=O)(=O)c2ccc(N3CCCC3=O)cc2)c1`, the activity, negative = inhibition was 11.3%.

In the case of `Cn1ncc(N=Cc2ccccc2)c1C(N)=O`, the activity, negative = inhibition was 5.52%.

Consider `COc1cccc(-c2nc(N3CCCCC3)c3ccccc3n2)c1O`, for which the activity, negative = inhibition was -5.07%.

As for `COc1ccccc1C(=O)NCC(=O)n1nc(C)cc1C`, the activity, negative = inhibition is 10.4%.

In the case of `Cc1cc(C)n(C(=O)CNC(=O)CCc2ccccc2)n1`, the activity, negative = inhibition was 2.58%.

Regarding `CC(C)(C)NCC(=O)c1c[nH]c2ccccc12`, the activity, negative = inhibition is 14.8%.

Consider `CC(=O)[C@@]1(O)CC[C@H]2[C@@H]3CCC4=CC(=O)CC[C@]4(C)[C@H]3[C@@H](O)C[C@@]21C`, for which the activity, negative = inhibition was 4.29%.

Turning to `Cc1c(O)c(CN2CCCC2)cc2c1oc(=O)c1ccccc12`, the activity, negative = inhibition is -9.48%.

As to `C=C(C)CN1CCN(c2c(CCC#N)c(C)c(C#N)c3nc4ccccc4n23)CC1`, the activity, negative = inhibition was 9.9%.

As for `Cn1c(=O)c2c(nc(Br)n2CCSc2nc3ccccc3o2)n(C)c1=O`, the activity, negative = inhibition was 10.5%.

In the case of `CCN(CC)CCCN1C(=O)C(O)=C(C(=O)c2ccc(C)o2)C1c1ccc(C)o1` (stereo not given), the activity, negative = inhibition is 9.39%.

As for `O=S(=O)(NCc1cccnc1)c1cccc2nsnc12`, the activity, negative = inhibition was 4.09%.

For the compound `Cc1cccc(C)c1N1C(=O)C2ON(c3ccccc3)C(c3ccncc3)C2C1=O` (stereo not given), the activity, negative = inhibition was -5.83%.

For `N/C(CCN1CCOCC1)=N/O`, the activity, negative = inhibition was -0.113%.

In the case of `COc1cc(C2C(C(=O)c3ccc(C)o3)=C(O)C(=O)N2c2cc(C)on2)cc(OC)c1OC` (stereo not given), the activity, negative = inhibition was 2.07%.

With `COc1ccc(-n2c(SCC(N)=O)nc3sc4c(c3c2=O)CCN(C)C4)cc1`, the activity, negative = inhibition is 2.19%.

With `Cc1nc2c(c(N3CCOCC3)n1)OCC(=O)N2`, the activity, negative = inhibition is 6.75%.

For `COCCNc1oc(-c2ccc(Cl)cc2)nc1C#N`, the activity, negative = inhibition was -5.03%.

As to `COc1ccc(-c2nc3n(n2)C(=O)CC(c2ccco2)S3)cc1` (stereo not given), the activity, negative = inhibition is -11.3%.

For `Cn1c(=O)[nH]c(=O)c2c1nc(Br)n2CCSc1nnnn1-c1ccccc1`, the activity, negative = inhibition was -8.23%.

Regarding `O=C(Nc1ccc2c(c1)OCO2)c1cncc(Br)c1`, the activity, negative = inhibition is -14.9%.

Take `CCCCCn1c2nc3ccccc3nc2c2c(=O)n(CC(C)C)cnc21`: the activity, negative = inhibition was -12.9%.

As for `O=c1[nH]c(CN2CCCCC2)nc2c1C1(CCCCC1)Cc1ccccc1-2`, the activity, negative = inhibition was -5.46%.

For `COc1cccc(-c2nc(N3CCN(Cc4ccccc4)CC3)c3ccccc3n2)c1O`, the activity, negative = inhibition is 9.62%.

With `C/C(CC1(O)C(=O)N(Cc2ccccc2)c2ccccc21)=N\O` (stereo not given), the activity, negative = inhibition is 3.88%.

For the compound `CCOC(=O)C1=C(N)c2ccccc2CC1C(C)C` (stereo not given), the activity, negative = inhibition was -8.13%.

For the compound `CCCOc1ccc(/C(O)=C2/C(=O)C(=O)N(CCCn3ccnc3)C2c2cccs2)cc1` (stereo not given), the activity, negative = inhibition is 6%.

As for `CCOC(=O)C(OC(=O)c1sc(=S)n(C)c1C)C(C)=O` (stereo not given), the activity, negative = inhibition is 9.46%.

Turning to `CCOC(=O)c1c(N)sc(=S)c2c1CCC2`, the activity, negative = inhibition was -7.28%.

As to `CCCCCCCCCCCCCCCC(O)C(N)CO` (stereo not given), the activity, negative = inhibition is 7.16%.

Consider `Cc1ccc(N(CN2C(=O)NC(C)(C)C2=O)CN2C(=O)NC(C)(C)C2=O)cc1`, for which the activity, negative = inhibition was 5.53%.

`CC1CN(c2oc(-c3cccs3)nc2C#N)CC(C)O1` (stereo not given): the activity, negative = inhibition was 14.9%.

For the origin of these results see PubChem BioAssay (NCATS).
